Source: PubChem BioAssay (NCI)
This is part of a sample that, as a whole, favours compounds with a hit. Of some 83,000 tested, about 20% had one in any assay.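 Treatment: one concentration, 48 hours, 96-well format. Scoring: percent growth, with anything below 10 considered active.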 Active and inactive are the calls of the source.

system: NCI-H322M lung; test: NCI-60 one-dose screen, 48 h (100 = growth as untreated, 0 = no growth, -100 = all killed); conditions: 10 µM unless noted

SMILES | growth
N#CSc1c[nH]c2cccc(/C=C/C(=O)/C=C(O)/C=C/c3cccc4[nH]cc(SC#N)c34)c12 | -47.5% (active)
COCCn1cc(-c2csc(-c3c[nH]c4ccc(Br)cc34)n2)c2cccnc21 | 59.5% (inactive)
N#CC1CCc2c(c(-c3ccc4nc(N)sc4c3)nc3ccc4[nH]ncc4c23)C1 (stereo not drawn) | 70.5% (inactive)
NS(=O)(=O)c1ccc(-c2cc(-c3nnc(SCC(=O)Nc4ccc(C(=O)/C=C/c5ccc(Cl)cc5)cc4)n3-c3ccccc3)c3ccccc3n2)cc1 | 89.3% (inactive)
O=C(Nc1cc(Cl)ccc1O)c1cccc(Nc2ccnc(C(F)(F)F)c2)c1 | 59.1% (inactive)
CC/C(Cc1ccccc1)=C(\c1ccc(OCCCN(C)C)cc1)c1ccc(OC(=O)NCc2ccccc2)cc1 | 87.2% (inactive)
Clc1c(Cl)[n+](Cc2ccc3ccccc3c2)cn1Cc1ccc2ccccc2c1 | 51% (inactive)
CSC(SC)=C(C#N)c1nc2ccccc2s1 | 79.4% (inactive)
O=C(CN1CCCCCC1)Nc1nc2ccc(NCc3ccc(Cl)cc3)cc2s1 | 108% (inactive)
CCC1S/C(=N\N=C(\C)c2cc3cc(Cl)ccc3o2)N(c2ccccc2)C1=O (stereo not drawn) | 82.4% (inactive)
Cc1ccc(C)c(/C=C2\CN(C(=O)OC(C)(C)C)C/C(=C\c3cc(C)ccc3C)C2=O)c1 | 93.9% (inactive)
COc1ccc(-c2n[nH]c(=O)c3nc(NC(=S)Nc4ccc(Oc5ccccc5)cc4)sc23)cc1 | 101% (inactive)
O=C1/C(=C\c2ccccn2)c2ccccc2N1c1c(Cl)cccc1Cl | 61.4% (inactive)
